Each structure is given as a SMILES string. Results filed as inconclusive are left out. Calls of active or inactive are those of the source. Calls follow the shape of the dose curve; as a rule, active = well fitted inhibition curve with a large enough effect; inconclusive = small, poorly fitted or top-dose-only effect; inactive = flat fitted curve, though single readings scatter.

Common to all, as to assay: qHTS profiling for inhibitors of Plasmodium falciparum proliferation (AID 504749); also: nearly all actives have a fitted effect of over 60% in size
What all share (settings): P. falciparum in erythrocytes, SYBR Green DNA, 72 h; series mostly up to 28.7 µM
In general terms: Quantitative high-throughput screening tests each substance at several concentrations.

The test system of test [1] is DFO2036. A digest of the protocol: (§1)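 Each compound contacts P. falciparum-infected red blood cells for 72 h at 37 C; lysis buffer (Tris, EDTA, saponin, Triton X, SYBR Green I) is added and fluorescence measured next morning; values normalized to controls.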
Test [2] has as its system DIV14. A digest of the protocol: as §1
The test system of test [3] is DIV17. A digest of the protocol: as §1
Test [4] deals with DIV30. In a few lines: as §1
Test [5] deals with Dd2. In a few lines: as §1
The test system of test [6] is ECU. In a few lines: as §1
The test system of test [7] is FAB9. A digest of the protocol:
as §1

Test [8] deals with GB4. In a few lines: as §1
The test system of test [9] is HB3. A digest of the protocol:
as §1

The test system of test [10] is ICS. In a few lines: as §1
In test [11] the test system is JCK. In a few lines: as §1
Test [12] has as its system N140. In a few lines: as §1
Test [13] has as its system P93_24. In a few lines:
as §1

The subject of test [14] is P94_40. In a few lines: as §1
The subject of test [15] is PAD. A digest of the protocol:
as §1

For test [16], the system named is PC15. In a few lines: as §1
For test [17], the system named is PC26. In a few lines: as §1
Test [18] deals with PC49. A digest of the protocol:
as §1

For test [19], the system named is SC27B. A digest of the protocol:
as §1

The subject of test [20] is TAB109. A digest of the protocol:
as §1
Potency is read from the fitted curve at half-maximal effect.

As to `Cc1nnc(SCC2=C(C(=O)O)N3C(=O)[C@@H](NC(=O)Cn4cnnn4)[C@H]3SC2)s1`, the Potency entry in [1], in test [2], in test [3], in test [4], in [5] and in test [6] was “inactive” throughout. For the same compound, the Potency entry in test [7], in test [8], in test [9], in [10], in test [11] and in [12] was “inactive” throughout. In addition, the Potency entry in [13], in [14], in test [15], in test [16], in test [17] and in test [18] was “inactive” in each case. Besides, the Potency result in test [19] and in [20] was “inactive” each time.
Turning to `CC(=O)Oc1cc(C(C)C)c(OCCN(C)C)cc1C`, the Potency result in test [1], in test [2], in test [3], in test [4], in test [5] and in test [6] was “inactive” in each case. Further, the Potency result in test [7], in test [8], in test [9], in test [10], in test [11] and in [12] was “inactive” in each case. In addition, the Potency entry in [13], in test [14], in [15], in test [16], in test [17] and in test [18] was “inactive” in each case. The Potency entry in [19] and in test [20] was “inactive” throughout.
Turning to `CSc1ccc(C(=O)c2[nH]c(=O)[nH]c2C)cc1`, the Potency result in test [1], in test [2], in [3], in test [4], in [5] and in test [6] was “inactive” in each case. Moreover, the Potency result in [7], in test [8], in test [9], in [10], in [11] and in test [12] was “inactive” each time. The Potency entry in test [13], in test [14], in test [15], in [16], in test [17] and in [18] was “inactive” in each case. In addition, the Potency entry in test [19] and in test [20] was “inactive” each time.
For `COc1cc2c(cc1OC)-c1cc(=Nc3c(C)cc(C)cc3C)n(C)c(=O)n1CC2`, the Potency in [1] is 3.55 µM (active); in test [2], 3.01 µM (active); in test [3] it was 3.38 µM (active); in [4], 6.01 µM (active); in [5] it was 7.94 µM (active); in test [6] it was 5.01 µM (active). The Potency in test [7] was 3.98 µM (active); in test [8], 2.69 µM (active); in test [9] it was 7.08 µM (active); in test [10], 1.78 µM (active); in test [11], 5.62 µM (active); in [12], 3.16 µM (active). The Potency in [13] was 3.55 µM (active); in test [14] it was 3.98 µM (active); in [15], 3.16 µM (active); in [16], 10 µM (active); in [17], 6.01 µM (active); in [18], 3.55 µM (active). Further, the values for the Potency in [19] and in [20] were 2.82 µM (active) and 4.47 µM (active), respectively.
`CN=C(NC#N)NCCSCc1nc[nH]c1C`: the Potency result in test [1], in test [2], in [3], in test [4], in [5] and in [6] was “inactive” in each case. Besides, the Potency entry in [7], in test [8], in test [9], in test [10], in test [11] and in [12] was “inactive” each time. Besides, the Potency entry in test [13], in [14], in [15], in test [16], in test [17] and in [18] was “inactive” throughout. Moreover, the Potency result in [19] and in [20] was “inactive” in each case.
As for `NC(=O)c1ncn([C@@H]2O[C@H](CO)[C@@H](O)[C@H]2O)c1O`, the Potency entry in [1], in test [2], in [3], in [4], in [5] and in test [6] was “inactive” throughout. In addition, the Potency result in test [7], in test [8], in test [9], in [10], in test [11] and in test [12] was “inactive” each time. The Potency result in test [13], in [14], in test [15], in [16], in [17] and in test [18] was “inactive” in each case. Also, the Potency entry in test [19] and in [20] was “inactive” throughout.
On to `O=c1[nH]c(=O)n([C@H]2C[C@H](O)[C@@H](CO)O2)cc1Br`, for which the Potency entry in [1], in [2], in test [3], in test [4], in test [5] and in [6] was “inactive” in each case. Also, the Potency entry in [7], in test [8], in [9], in test [10], in test [11] and in test [12] was “inactive” in each case. The Potency result in test [13], in test [14], in test [15], in test [16], in test [17] and in test [18] was “inactive” in each case. The Potency result in test [19] and in test [20] was “inactive” each time.
In the case of `CCCCNC(=O)NS(=O)(=O)c1ccc(C)cc1`, the Potency result in [1], in test [2], in test [3], in [4], in test [5] and in test [6] was “inactive” throughout. In addition, the Potency entry in [7], in test [8], in [9], in test [10], in test [11] and in test [12] was “inactive” throughout. Moreover, the Potency entry in test [13], in test [14], in [15], in test [16], in [17] and in test [18] was “inactive” in each case. The Potency result in [19] and in [20] was “inactive” in each case.
For `Cc1ccc(Cl)c(Nc2ccccc2C(=O)O)c1Cl`, the Potency result in test [1], in test [2], in test [3], in test [4], in test [5] and in [6] was “inactive” throughout. For the same compound, the Potency result in [7], in [8], in test [9], in [10], in test [11] and in test [12] was “inactive” throughout. Also, the Potency result in test [13], in test [14], in [15], in test [16], in test [17] and in [18] was “inactive” in each case. Also, the Potency entry in test [19] and in [20] was “inactive” in each case.
As for `CN1CCN(CC(=O)N2c3ccccc3C(=O)Nc3cccnc32)CC1`, the Potency entry in test [1], in [2], in test [3], in [4], in [5] and in test [6] was “inactive” in each case. Also, the Potency entry in test [7], in [8], in test [9], in test [10], in [11] and in test [12] was “inactive” each time. The Potency entry in test [13], in test [14], in test [15], in test [16], in test [17] and in test [18] was “inactive” each time. Also, the Potency result in test [19] and in test [20] was “inactive” each time.
Take `CC(=O)[C@@]1(O)CC[C@H]2[C@@H]3CCC4=CC(=O)CC[C@]4(C)[C@H]3CC[C@@]21C`: the Potency result in [1], in [2], in test [3], in test [4], in test [5] and in [6] was “inactive” throughout. Besides, the Potency entry in test [7], in test [8], in [9], in test [10], in [11] and in [12] was “inactive” each time. Besides, the Potency entry in [13], in test [14], in test [15], in test [16], in [17] and in test [18] was “inactive” each time. For the same compound, the Potency result in test [19] and in [20] was “inactive” in each case.
Consider `NC(Cc1ccc(Cl)cc1)C(=O)O` (stereo not given), for which the Potency result in test [1], in test [2], in test [3], in test [4], in [5] and in [6] was “inactive” throughout. The Potency entry in [7], in [8], in test [9], in test [10], in test [11] and in [12] was “inactive” in each case. Also, the Potency result in [13], in test [14], in test [15], in test [16], in test [17] and in [18] was “inactive” throughout. The Potency result in test [19] and in test [20] was “inactive” each time.
Take `CCN1CCc2nc(N)oc2CC1`: the Potency result in test [1], in test [2], in [3], in test [4], in [5] and in test [6] was “inactive” in each case. The Potency entry in test [7], in [8], in [9], in test [10], in test [11] and in [12] was “inactive” in each case. Further, the Potency entry in [13], in [14], in test [15], in [16], in test [17] and in test [18] was “inactive” in each case. Also, the Potency entry in test [19] and in test [20] was “inactive” throughout.

Source of the values: PubChem BioAssay (NCATS).
